Molecular target: SNCG
Assay: pooled miR-30 sensor sort-seq; sequence = guide strand
Details: shRNA

Row | Sequence | sensor-assay potency score (higher = more potent)
1 | TGCTTGGTCTTTTCCACCGCAC | -1.01
2 | TACAACATTCTCCTTGGTCTTG | -0.826
3 | TTTGGATGCCACACCCTCCTGT | -0.0802
4 | TGGTCTTTTCCACCGCACCCAC | -1.77
5 | TTGGATGCCACACCCTCCTGTT | -1.09
6 | TTGGTCTTCTCGGCCACTGAGG | -1.32
7 | TCTCTTTGGATGCCACACCCTC | -1.21

Molecular target: SNN
Assay: as above
Details: shRNA

Row | Sequence | sensor-assay potency score (higher = more potent)
8 | ATGACGATGACTGTGACCACGC | -0.588
9 | TCTCCTCGTCCTCTGACTGGCT | -0.606
10 | TCCTCTGACTGGCTGATGCGCT | -1.54
11 | TGACTGGCTGATGCGCTGCAGC | -1.74
12 | TTACAGTAGTAGCTCCATCAAA | -1.39
13 | TTCTCTCCACGCACGGTCCCTT | -1.08
14 | TTGGGAGTCATCAGCTTGGCCT | -0.835
15 | TCAGCTTGGCCTTTCTCTCCAC | -0.343
16 | TCCTCGTCCTCTGACTGGCTGA | -1.43
17 | AATGAGGATGACGATGACTGTG | -0.905
18 | TTGGCCTTTCTCTCCACGCACG | -1.27
19 | TTTCTCTCCACGCACGGTCCCT | -1.1

Reference: the OligoGym collection
